The values below come from PubChem BioAssay (NCATS).

Each structure is given as a SMILES string. Results filed as inconclusive are left out. Values without a mark were called inactive. Calls come from the whole dose curve; as a rule, active = well fitted inhibition curve with a large enough effect; inconclusive = small, poorly fitted or top-dose-only effect; inactive = flat fitted curve, though single readings scatter. Bridge positions count the residues as written; N and C are the ends. Square brackets hold non-standard residues; d marks the D form. Peptide text beside a SMILES is read from it. * marks the point of attachment. Ileψ(thiazoline)Cys = CC[C@H](C)[C@H](N)C1=N[C@H](C(=O)*)CS1; d(aIle) = CC[C@H](C)[C@@H](N)C(=O)O; dOrn = NCCC[C@@H](N)C(=O)O

One assay deals with ATS95. The assay is described as follows: qHTS profiling for inhibitors of Plasmodium falciparum proliferation (AID 504749).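 Note: 0% = DMSO vehicle and full inhibition = artemisinin control; nearly all actives have a fitted effect of over 60% in size.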 As to conditions: P. falciparum in erythrocytes, SYBR Green DNA, 72 h; series mostly up to 12.8 µM; activity, negative = inhibition: at the top concentration. Put shortly: (§1)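 SYBR Green fluorescence (ex 485 nm, em 535 nm) reports parasite DNA after 72 h compound exposure of infected red cells at 0.3% parasitemia, 2.5% hematocrit; signal normalized to 0.29 uM artemisinin and vehicle wells.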
In general terms: qHTS replaces the single test concentration by a dilution series.
Take `C[C@H](CCC(=O)O)[C@H]1CC[C@@H]2[C@@H]3[C@@H](O)C[C@H]4C[C@@H](O)CC[C@@]4(C)[C@H]3CC[C@@]21C`: the “activity, negative = inhibition” value is -2.53%. Same read-out and setting: in the case of `CN(C/C=C\c1ccccc1)Cc1cccc2ccccc12` it was -7.32% [at 28.7 µM]; in that of `C[C@H](C(=O)O)c1cccc(Oc2ccccc2)c1`, -0.107%. With `CC1(C)[C@@H](OC(=O)CCC(=O)O)CC[C@@]2(C)[C@H]1CC[C@@]1(C)[C@H]2C(=O)C=C2[C@H]3C[C@](C)(C(=O)O)CC[C@]3(C)CC[C@@]21C`, the “activity, negative = inhibition” value was 7.69%. For `CCOC(=O)O[C@@H](C)OC(=O)[C@@H]1N2C(=O)[C@@H](NC(=O)[C@@H](N)c3ccccc3)[C@H]2SC1(C)C`, the “activity, negative = inhibition” value is 9.35%. Still for that read-out and setting: as for `Cc1ccsc1/C=C\C1=NCCCN1C`, the figure is 12.9%. Same read-out and setting: as for `C#C[C@]1(O)CC[C@@H]2[C@H]3CCC4=CCCC[C@@H]4[C@@H]3CC[C@@]21C`, the figure is 0.778%; as for `CC[C@H](C)[C@H](N)C1=N[C@H](C(=O)N[C@@H](CC(C)C)C(=O)N[C@@H](CCC(=O)O)C(=O)N[C@@H](C(=O)N[C@H]2CCCCNC(=O)[C@@H](CC(N)=O)NC(=O)[C@@H](CC(=O)O)NC(=O)[C@@H](Cc3cnc[nH]3)NC(=O)[C@@H](Cc3ccccc3)NC(=O)[C@@H]([C@@H](C)CC)NC(=O)[C@@H](CCCN)NC2=O)[C@@H](C)CC)CS1` ({Ileψ(thiazoline)Cys}-LE[d(aIle)]K[dOrn][d(aIle)][dF][dH][dD][dN]; lactam 4-C), 1.03%. Consider `O=C(O)COCCN1CCN([C@@H](c2ccccc2)c2ccc(Cl)cc2)CC1`, for which the “activity, negative = inhibition” value is 0.713%.

As to `CC[C@H](CO)NCCN[C@@H](CC)CO`, the “activity, negative = inhibition” value was 4.54%.

In the next assay the test system is C2A. The description is as above. The conditions noted are these: P. falciparum in erythrocytes, SYBR Green DNA, 72 h; series mostly up to 12.8 µM; activity, negative = inhibition: at the top concentration. The procedure, abridged:
as §1
Turning to `CN1CCO[C@H](c2ccccc2)c2ccccc2C1`, the “activity, negative = inhibition” value is -19.3%. Take `C[C@H](CCC(=O)O)[C@H]1CC[C@@H]2[C@@H]3[C@@H](O)C[C@H]4C[C@@H](O)CC[C@@]4(C)[C@H]3CC[C@@]21C`: the “activity, negative = inhibition” value is -13.5%. As to `CN(C/C=C\c1ccccc1)Cc1cccc2ccccc12`, the “activity, negative = inhibition” value is -14.7% [at 28.7 µM].

For the compound `CCN(CCCCOC(=O)c1ccc(OC)c(OC)c1)[C@@H](C)Cc1ccc(OC)cc1`, the “activity, negative = inhibition” value is -15.2%. Regarding `CCC(=O)OCC(=O)[C@@]1(OC(=O)CC)[C@H](C)C[C@@H]2[C@@H]3[C@H]([C@@H](O)C[C@@]21C)[C@]1(C)C=CC(=O)C=C1C[C@@H]3Cl`, the “activity, negative = inhibition” value is -23.9%. In the case of `C[C@H](C(=O)O)c1cccc(Oc2ccccc2)c1`, the “activity, negative = inhibition” value is -1.82%. On to `CC1(C)[C@@H](OC(=O)CCC(=O)O)CC[C@@]2(C)[C@H]1CC[C@@]1(C)[C@H]2C(=O)C=C2[C@H]3C[C@](C)(C(=O)O)CC[C@]3(C)CC[C@@]21C`, for which the “activity, negative = inhibition” value was -2.43%. Still for that read-out and setting: in the case of `CCOC(=O)O[C@@H](C)OC(=O)[C@@H]1N2C(=O)[C@@H](NC(=O)[C@@H](N)c3ccccc3)[C@H]2SC1(C)C` it was 0.239%; in that of `Cc1ccsc1/C=C\C1=NCCCN1C`, 2.26%; in that of `Cc1cccc(CN2CCN([C@@H](c3ccccc3)c3ccc(Cl)cc3)CC2)c1`, -28.5%. For `C#C[C@]1(O)CC[C@@H]2[C@H]3CCC4=CCCC[C@@H]4[C@@H]3CC[C@@]21C`, the “activity, negative = inhibition” value was 5.64%. For the compound `CC[C@H](C)[C@H](N)C1=N[C@H](C(=O)N[C@@H](CC(C)C)C(=O)N[C@@H](CCC(=O)O)C(=O)N[C@@H](C(=O)N[C@H]2CCCCNC(=O)[C@@H](CC(N)=O)NC(=O)[C@@H](CC(=O)O)NC(=O)[C@@H](Cc3cnc[nH]3)NC(=O)[C@@H](Cc3ccccc3)NC(=O)[C@@H]([C@@H](C)CC)NC(=O)[C@@H](CCCN)NC2=O)[C@@H](C)CC)CS1` ({Ileψ(thiazoline)Cys}-LE[d(aIle)]K[dOrn][d(aIle)][dF][dH][dD][dN]; lactam 4-C), the “activity, negative = inhibition” value was 0.509%. Same read-out and setting: as for `O=C(O)COCCN1CCN([C@@H](c2ccccc2)c2ccc(Cl)cc2)CC1`, the figure is -0.849%; as for `CCN(CC)CCOC(=O)[C@@H](Cc1cccc2ccccc12)C[C@@H]1CCCO1`, -14.2%. Regarding `C[C@@H](CNC1CCCCC1)OC(=O)c1ccccc1`, the “activity, negative = inhibition” value is -25.8%. As to `CC[C@H](CO)NCCN[C@@H](CC)CO`, the “activity, negative = inhibition” value was -10.2%.
